Reference: the supplement of paper PMC8371130
Structures can show the parent of a compound that is named as a salt.

Test system: HL-1
Experiment: relative cell viability (CellTiter-Glo) vs DMSO control (% of DMSO control); higher = more viable cells
In short: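 HL-1 mouse atrial cardiomyocytes were plated in 384-well plates at 1000 cells per well together with compounds at 40, 200, 1000 or 5000 nM in 0.01% DMSO. One day later, cells went to a hypoxic workstation (1% O2) for 48 h, then were reoxygenated for 24 h in a normal incubator, or stayed in normoxia for the same time. Cell viability was read by CellTiter-Glo luminescence and normalised to vehicle-treated control cells.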

[1] = oxygen condition: hypoxia 48 h (1% O2) + reoxygenation 24 h, 40 nM
[2] = oxygen condition: hypoxia 48 h (1% O2) + reoxygenation 24 h, 200 nM
[3] = oxygen condition: hypoxia 48 h (1% O2) + reoxygenation 24 h, 1000 nM
[4] = oxygen condition: hypoxia 48 h (1% O2) + reoxygenation 24 h, 5000 nM
[5] = oxygen condition: normoxia 72 h, 40 nM
[6] = oxygen condition: normoxia 72 h, 200 nM
[7] = oxygen condition: normoxia 72 h, 1000 nM
[8] = oxygen condition: normoxia 72 h, 5000 nM

Which relative cell viability [1] does the source give for C[N+](C)(C)CCCCCC[N+](C)(C)C [Hexamethonium bromide] here?
Its relative cell viability is 101.

What about the relative cell viability [2] of the same compound?
Its relative cell viability is 99.3.

And the relative cell viability [3]?
Its relative cell viability is 105.

And the relative cell viability [4]?
The relative cell viability was 113.

And the relative cell viability [5]?
The relative cell viability was 94.2.

What about the relative cell viability [6] of the same compound?
The relative cell viability was 96.6.

What about the relative cell viability [7] of the same compound?
Its relative cell viability is 100.

What about the relative cell viability [8] of the same compound?
The relative cell viability was 103.

Which relative cell viability [1] does the source give for CCCCc1oc2ccccc2c1C(=O)c1cc(I)c(OCCN(CC)CC)c(I)c1 [Amiodarone HCl] here?
Its relative cell viability is 99.8.

And the relative cell viability [2]?
The relative cell viability was 95.4.

And the relative cell viability [3]?
Its relative cell viability is 103.

What about the relative cell viability [4] of the same compound?
The relative cell viability was 110.

And the relative cell viability [5]?
The relative cell viability was 102.

And the relative cell viability [6]?
The relative cell viability was 110.

And the relative cell viability [7]?
Its relative cell viability is 106.

And the relative cell viability [8]?
Its relative cell viability is 116.

What does the source list for CCC(=O)NCC[C@@H]1CCc2ccc3c(c21)CCO3 [Ramelteon]?
relative cell viability [1]: 104; relative cell viability [2]: 116; relative cell viability [3]: 110; relative cell viability [4]: 111; relative cell viability [5]: 105; relative cell viability [6]: 108; relative cell viability [7]: 118; relative cell viability [8]: 107

CCN(CC)CCOC(=O)c1ccc(N)cc1 [Procaine] was tested. Which relative cell viability [1] did it give?
Its relative cell viability is 100.

What about the relative cell viability [2] of the same compound?
The relative cell viability was 102.

What about the relative cell viability [3] of the same compound?
Its relative cell viability is 109.

What about the relative cell viability [4] of the same compound?
The relative cell viability was 108.

What about the relative cell viability [5] of the same compound?
The relative cell viability was 105.

And the relative cell viability [6]?
Its relative cell viability is 104.

What about the relative cell viability [7] of the same compound?
The relative cell viability was 105.

And the relative cell viability [8]?
The relative cell viability was 110.

Which relative cell viability [1] does the source give for O=C(O)C1=CO[C@@H](O[C@@H]2O[C@H](CO)[C@@H](O)[C@H](O)[C@H]2O)[C@@H]2C(CO)=CC[C@H]12 [Geniposidic acid] here?
The relative cell viability was 107.

And the relative cell viability [2]?
The relative cell viability was 109.

And the relative cell viability [3]?
Its relative cell viability is 110.

And the relative cell viability [4]?
The relative cell viability was 112.

What about the relative cell viability [5] of the same compound?
Its relative cell viability is 103.

What about the relative cell viability [6] of the same compound?
The relative cell viability was 120.

And the relative cell viability [7]?
The relative cell viability was 117.

And the relative cell viability [8]?
Its relative cell viability is 121.

What does the source list for CCc1ccc(CCOc2ccc(CC3SC(=O)NC3=O)cc2)nc1 (stereo not given) [Pioglitazone]?
relative cell viability [1]: 109; relative cell viability [2]: 110; relative cell viability [3]: 114; relative cell viability [4]: 116; relative cell viability [5]: 104; relative cell viability [6]: 107; relative cell viability [7]: 117; relative cell viability [8]: 120

For C=C1/C(=C\C=C2/CCC[C@]3(C)[C@@H]([C@H](C)CCCC(C)C)CC[C@@H]23)C[C@@H](O)C[C@@H]1O [Alfacalcidol], which relative cell viability [1] is on record?
The relative cell viability was 109.

And the relative cell viability [2]?
Its relative cell viability is 104.

What about the relative cell viability [3] of the same compound?
The relative cell viability was 118.

What about the relative cell viability [4] of the same compound?
Its relative cell viability is 106.

What about the relative cell viability [5] of the same compound?
Its relative cell viability is 108.

What about the relative cell viability [6] of the same compound?
The relative cell viability was 104.

And the relative cell viability [7]?
The relative cell viability was 88.5.

And the relative cell viability [8]?
Its relative cell viability is 106.

What does the source list for O=c1oc2c(O)c(O)cc3c(=O)oc4c(O)c(O)cc1c4c23 [Ellagic acid]?
relative cell viability [1]: 113; relative cell viability [2]: 104; relative cell viability [3]: 114; relative cell viability [4]: 124; relative cell viability [5]: 101; relative cell viability [6]: 113; relative cell viability [7]: 118; relative cell viability [8]: 119

For CC(=O)Oc1ccc(C(c2ccc(OC(C)=O)cc2)c2ccccn2)cc1 [Bisacodyl], which relative cell viability [1] is on record?
Its relative cell viability is 103.

What about the relative cell viability [2] of the same compound?
Its relative cell viability is 100.

And the relative cell viability [3]?
The relative cell viability was 109.

What about the relative cell viability [4] of the same compound?
The relative cell viability was 111.

And the relative cell viability [5]?
Its relative cell viability is 101.

And the relative cell viability [6]?
The relative cell viability was 115.

And the relative cell viability [7]?
The relative cell viability was 101.

What about the relative cell viability [8] of the same compound?
The relative cell viability was 101.

For Nc1nc(=O)c2c([nH]1)NCC(CNc1ccc(C(=O)N[C@@H](CCC(=O)O)C(=O)O)cc1)N2C=O (stereo not given in full) [Leucovorin Calcium], which relative cell viability [1] is on record?
The relative cell viability was 106.

And the relative cell viability [2]?
The relative cell viability was 111.

And the relative cell viability [3]?
Its relative cell viability is 110.

What about the relative cell viability [4] of the same compound?
Its relative cell viability is 104.

And the relative cell viability [5]?
Its relative cell viability is 98.

What about the relative cell viability [6] of the same compound?
Its relative cell viability is 101.

What about the relative cell viability [7] of the same compound?
The relative cell viability was 102.

And the relative cell viability [8]?
Its relative cell viability is 95.3.

What does the source list for COc1cc([C@@H]2c3cc4c(cc3[C@@H](O[C@@H]3O[C@@H]5CO[C@@H](C)O[C@H]5[C@H](O)[C@H]3O)[C@H]3COC(=O)[C@H]23)OCO4)cc(OC)c1O [Etoposide]?
relative cell viability [1]: 85.7; relative cell viability [2]: 67.1; relative cell viability [3]: 46.6; relative cell viability [4]: 19.1; relative cell viability [5]: 91.3; relative cell viability [6]: 60.8; relative cell viability [7]: 40; relative cell viability [8]: 13.9

With COc1nc(C)nc(Cl)c1NC1=NCCN1 [Moxonidine] as the compound, how does the relative cell viability [1] read?
Its relative cell viability is 103.

What about the relative cell viability [2] of the same compound?
Its relative cell viability is 97.1.

What about the relative cell viability [3] of the same compound?
The relative cell viability was 99.6.

And the relative cell viability [4]?
Its relative cell viability is 112.

What about the relative cell viability [5] of the same compound?
The relative cell viability was 110.

What about the relative cell viability [6] of the same compound?
The relative cell viability was 103.

And the relative cell viability [7]?
Its relative cell viability is 107.

What about the relative cell viability [8] of the same compound?
The relative cell viability was 111.

Which results are given for COc1cc2c(cc1O)CC[C@@H]1[C@@H]2CC[C@]2(C)[C@@H](O)CC[C@@H]12 [2-Methoxyestradiol]?
relative cell viability [1]: 106; relative cell viability [2]: 104; relative cell viability [3]: 102; relative cell viability [4]: 112; relative cell viability [5]: 102; relative cell viability [6]: 105; relative cell viability [7]: 102; relative cell viability [8]: 109

How did the relative cell viability [1] turn out when CNC(=O)c1cc(Oc2ccc(NC(=O)Nc3ccc(Cl)c(C(F)(F)F)c3)c(F)c2)ccn1 [Regorafenib] was run?
Its relative cell viability is 107.

And the relative cell viability [2]?
Its relative cell viability is 113.

And the relative cell viability [3]?
Its relative cell viability is 109.

And the relative cell viability [4]?
The relative cell viability was 114.

And the relative cell viability [5]?
Its relative cell viability is 110.

And the relative cell viability [6]?
The relative cell viability was 110.

And the relative cell viability [7]?
Its relative cell viability is 114.

What about the relative cell viability [8] of the same compound?
Its relative cell viability is 134.

With CC/C(=C(\c1ccccc1)c1ccc(OCCN(C)C)cc1)c1ccccc1 [Tamoxifen Citrate] as the compound, how does the relative cell viability [1] read?
Its relative cell viability is 103.

What about the relative cell viability [2] of the same compound?
The relative cell viability was 99.9.

And the relative cell viability [3]?
The relative cell viability was 98.6.

What about the relative cell viability [4] of the same compound?
Its relative cell viability is 108.

And the relative cell viability [5]?
The relative cell viability was 95.9.

And the relative cell viability [6]?
Its relative cell viability is 107.

What about the relative cell viability [7] of the same compound?
Its relative cell viability is 105.

And the relative cell viability [8]?
Its relative cell viability is 103.

Which relative cell viability [1] does the source give for Cc1cc2c(cc1S(N)(=O)=O)S(=O)(=O)CCC2 [Meticrane] here?
The relative cell viability was 101.

And the relative cell viability [2]?
The relative cell viability was 101.

What about the relative cell viability [3] of the same compound?
The relative cell viability was 105.

What about the relative cell viability [4] of the same compound?
Its relative cell viability is 103.

And the relative cell viability [5]?
Its relative cell viability is 102.

And the relative cell viability [6]?
Its relative cell viability is 104.

And the relative cell viability [7]?
The relative cell viability was 102.

And the relative cell viability [8]?
Its relative cell viability is 112.

What does the source list for O=C(O)C[C@H](O)C[C@H](O)/C=C/c1c(C2CC2)nc2ccccc2c1-c1ccc(F)cc1 [Pitavastatin calcium]?
relative cell viability [1]: 109; relative cell viability [2]: 109; relative cell viability [3]: 85.5; relative cell viability [4]: 7.03; relative cell viability [5]: 117; relative cell viability [6]: 109; relative cell viability [7]: 88.9; relative cell viability [8]: 4.53

With NC12CC3CC(CC(C3)C1)C2 [Amantadine hydrochloride] as the compound, how does the relative cell viability [1] read?
Its relative cell viability is 107.

What about the relative cell viability [2] of the same compound?
Its relative cell viability is 110.

And the relative cell viability [3]?
Its relative cell viability is 93.3.

And the relative cell viability [4]?
Its relative cell viability is 32.7.

And the relative cell viability [5]?
Its relative cell viability is 102.

What about the relative cell viability [6] of the same compound?
Its relative cell viability is 101.

And the relative cell viability [7]?
The relative cell viability was 101.

What about the relative cell viability [8] of the same compound?
Its relative cell viability is 84.9.

COc1cc2c(cc1OC)C(=O)C(CC1CCN(Cc3ccccc3)CC1)C2 (stereo not given) [Donepezil HCl] was tested. Which relative cell viability [1] did it give?
Its relative cell viability is 106.

And the relative cell viability [2]?
Its relative cell viability is 106.

What about the relative cell viability [3] of the same compound?
Its relative cell viability is 110.

And the relative cell viability [4]?
The relative cell viability was 106.

And the relative cell viability [5]?
Its relative cell viability is 95.9.

What about the relative cell viability [6] of the same compound?
The relative cell viability was 102.

What about the relative cell viability [7] of the same compound?
Its relative cell viability is 103.

What about the relative cell viability [8] of the same compound?
Its relative cell viability is 107.

Which relative cell viability [1] does the source give for CO[C@@H]1[C@@H](OC(N)=O)[C@@H](O)[C@H](Oc2ccc3c(O)c(NC(=O)c4ccc(O)c(CC=C(C)C)c4)c(=O)oc3c2C)OC1(C)C [Novobiocin sodium] here?
Its relative cell viability is 100.

And the relative cell viability [2]?
Its relative cell viability is 102.

What about the relative cell viability [3] of the same compound?
The relative cell viability was 102.

What about the relative cell viability [4] of the same compound?
Its relative cell viability is 110.

What about the relative cell viability [5] of the same compound?
Its relative cell viability is 97.1.

And the relative cell viability [6]?
Its relative cell viability is 99.2.

What about the relative cell viability [7] of the same compound?
The relative cell viability was 101.

And the relative cell viability [8]?
Its relative cell viability is 113.
